Hits are enriched below; roughly 3.2% of the tested compounds scored in any of these assays.
CRFBP-R2 block: blocks CRF-induced signaling of the CRF-BP/CRF-R2 complex. AID 588475. actives 0.59% (n = 350,000). HEK293 CRF-R2/CRF-BP, CRF-induced calcium fluorescence. inhibition, % at 11.8 µM;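 active means inhibition of the ligand-induced calcium signal above about 50% at the single tested concentration, limit read from the data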
CRFBP-R2 agonist: CRF-BP/CRF-R2 complex agonism; HEK293 CRF-R2/CRF-BP, calcium dye fluorescence (FLIPR); percent of saturating CRF peptide response; activation, % at 13.2 µM; actives 0.46% (n = 350,000);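 active means activation of at least 50%, plus an integration ratio under a set limit after plate pattern correction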;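 further: plate controls were neutral control wells without compound for no effect and CRF at EC100 for full effect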
Cardio protect: myocardial damage modulation in H9c2 cells; protection from H2O2 cell death, % at 20 µM; AID 588492; actives 0.63% (n = 360,000); H9c2 cardiomyocytes, H2O2 injury protection, ATPLite, 2 h;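 active means compounds giving at least 50% protection of heart cells from peroxide-induced death in the single-dose screen, raw or plate-pattern-corrected value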;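 further: 0% = DMSO wells with peroxide and 100% = DMSO wells without peroxide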
FAS TE block: FAS thioesterase (human) inhibition. inhibition, % at 15 µM. recombinant FAS-TE, OMFH fluorogenic substrate, fluorescence endpoint. P49327. actives 0.67% (n = 360,000);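 active means compounds whose normalised, plate-corrected inhibition of enzyme fluorescence in the single-dose primary screen is 50% or more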;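 further: 0% = DMSO with enzyme and 100% = substrate without enzyme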
Target sequence (P49327 whole entry, looked up): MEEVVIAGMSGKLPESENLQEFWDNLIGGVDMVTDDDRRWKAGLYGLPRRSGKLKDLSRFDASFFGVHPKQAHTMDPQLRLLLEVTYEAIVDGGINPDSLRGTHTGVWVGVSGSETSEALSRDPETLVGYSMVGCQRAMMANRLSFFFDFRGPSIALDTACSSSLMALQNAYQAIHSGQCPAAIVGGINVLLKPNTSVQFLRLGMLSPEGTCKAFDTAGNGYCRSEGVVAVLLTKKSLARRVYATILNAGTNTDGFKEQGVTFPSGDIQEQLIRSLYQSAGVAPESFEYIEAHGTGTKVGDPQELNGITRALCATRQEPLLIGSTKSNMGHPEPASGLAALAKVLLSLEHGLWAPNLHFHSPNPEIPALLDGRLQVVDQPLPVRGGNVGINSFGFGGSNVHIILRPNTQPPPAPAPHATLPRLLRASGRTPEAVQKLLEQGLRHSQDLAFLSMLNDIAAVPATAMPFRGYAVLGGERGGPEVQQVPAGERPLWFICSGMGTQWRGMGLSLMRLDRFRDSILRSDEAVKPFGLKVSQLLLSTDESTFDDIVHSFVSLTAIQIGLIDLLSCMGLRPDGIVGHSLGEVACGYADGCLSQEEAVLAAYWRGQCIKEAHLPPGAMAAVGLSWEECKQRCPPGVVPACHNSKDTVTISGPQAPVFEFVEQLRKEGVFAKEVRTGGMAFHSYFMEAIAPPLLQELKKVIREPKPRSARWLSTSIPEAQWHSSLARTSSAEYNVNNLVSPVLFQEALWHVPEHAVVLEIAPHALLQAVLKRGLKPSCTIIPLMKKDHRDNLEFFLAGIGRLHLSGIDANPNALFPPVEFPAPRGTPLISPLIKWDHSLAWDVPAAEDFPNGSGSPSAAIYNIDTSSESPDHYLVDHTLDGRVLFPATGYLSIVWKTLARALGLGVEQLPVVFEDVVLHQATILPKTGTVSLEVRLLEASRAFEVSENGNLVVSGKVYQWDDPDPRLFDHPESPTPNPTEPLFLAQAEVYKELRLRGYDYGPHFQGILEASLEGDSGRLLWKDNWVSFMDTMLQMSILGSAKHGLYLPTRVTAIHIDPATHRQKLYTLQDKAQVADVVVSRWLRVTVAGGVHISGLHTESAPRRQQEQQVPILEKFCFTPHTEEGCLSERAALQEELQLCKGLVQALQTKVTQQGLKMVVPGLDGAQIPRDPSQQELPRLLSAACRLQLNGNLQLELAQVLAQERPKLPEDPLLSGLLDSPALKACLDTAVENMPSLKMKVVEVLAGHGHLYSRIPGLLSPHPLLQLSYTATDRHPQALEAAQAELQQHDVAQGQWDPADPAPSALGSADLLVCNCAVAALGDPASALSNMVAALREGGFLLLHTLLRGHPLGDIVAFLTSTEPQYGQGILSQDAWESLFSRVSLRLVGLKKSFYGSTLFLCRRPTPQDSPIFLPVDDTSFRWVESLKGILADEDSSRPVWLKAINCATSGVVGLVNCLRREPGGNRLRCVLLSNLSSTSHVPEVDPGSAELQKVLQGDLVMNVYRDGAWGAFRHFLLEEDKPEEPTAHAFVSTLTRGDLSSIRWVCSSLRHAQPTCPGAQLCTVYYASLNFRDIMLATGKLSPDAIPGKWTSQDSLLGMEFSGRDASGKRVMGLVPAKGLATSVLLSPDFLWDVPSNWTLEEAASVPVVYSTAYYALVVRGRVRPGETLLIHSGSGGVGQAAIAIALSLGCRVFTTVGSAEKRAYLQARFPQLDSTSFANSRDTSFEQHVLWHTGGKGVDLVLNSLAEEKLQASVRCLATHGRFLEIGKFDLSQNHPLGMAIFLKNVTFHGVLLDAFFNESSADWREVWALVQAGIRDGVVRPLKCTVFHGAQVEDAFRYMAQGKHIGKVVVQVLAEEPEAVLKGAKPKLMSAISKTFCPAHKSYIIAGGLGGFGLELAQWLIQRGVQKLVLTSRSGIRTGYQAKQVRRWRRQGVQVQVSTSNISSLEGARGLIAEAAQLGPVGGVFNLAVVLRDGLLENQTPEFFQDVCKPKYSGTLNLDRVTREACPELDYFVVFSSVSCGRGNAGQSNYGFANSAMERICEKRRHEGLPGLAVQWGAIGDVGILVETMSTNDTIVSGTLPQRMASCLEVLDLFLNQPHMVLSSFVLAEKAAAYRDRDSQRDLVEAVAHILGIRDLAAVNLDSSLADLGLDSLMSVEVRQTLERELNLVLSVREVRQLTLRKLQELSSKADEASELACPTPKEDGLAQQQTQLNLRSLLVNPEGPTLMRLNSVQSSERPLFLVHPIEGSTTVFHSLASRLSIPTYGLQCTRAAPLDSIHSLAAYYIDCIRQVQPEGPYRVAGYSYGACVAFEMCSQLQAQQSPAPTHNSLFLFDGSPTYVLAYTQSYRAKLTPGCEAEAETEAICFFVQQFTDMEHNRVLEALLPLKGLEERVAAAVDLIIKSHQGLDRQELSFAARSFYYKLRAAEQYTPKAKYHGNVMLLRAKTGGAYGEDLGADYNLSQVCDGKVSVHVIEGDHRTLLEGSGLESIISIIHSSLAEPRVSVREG
aDG glyco act: alpha-DG glycosylation activation | Pro5-aDG cells, alpha-DG glycosylation AlphaScreen (IIH6); 0% Pro5, 100% B10-LARGE cell signal | activation, % at 10 µM | actives 0.22% (n = 360,000) | AID 624168;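 active means activation of at least 8% versus controls, or a plate z-score of at least 8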;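 further: Pro5 are CHO cells carrying HIG-tagged alpha-DG that lacks glycosylation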
PfGluPho inh: PfG6PD (Plasmodium falciparum) enzyme inhibition; PfGluPho enzyme, NADPH resazurin-diaphorase fluorescence; inhibition, % at 20 µM; actives 0.78% (n = 350,000);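 active means inhibition reaching at least a set limit at 20 µM in the primary screen, cut at about 59% in these data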;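 further: 0% = DMSO wells with substrate and 100% = DMSO wells lacking glucose-6-phosphate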
Starred values were filed as active, the others as inactive; x = no result given.

SMILES	CRFBP-R2 block	CRFBP-R2 agonist	Cardio protect	FAS TE block	aDG glyco act	PfGluPho inh
O=C(c1ccc([N+](=O)[O-])cc1)N(Cc1ccc(Br)cc1)N1C(=O)CCCC1=O	-4	59*	-3	34	0	12
O=C(COC(=O)Cc1ccc(Cl)cc1)Nc1ccc2[nH]c(=O)[nH]c2c1	-7	0	10	-2	1	10
COc1cc(/C=N/NC(=O)c2cc[n+]([O-])cc2)ccc1O	-4	0	-8	-3	0	-14
CC1CC(C)CN(CCCNC(=O)C2CCCN(S(=O)(=O)N3CC(C)CC(C)C3)C2)C1 (stereo unspecified)	0	1	8	-10	0	-6
COC(=O)c1cc(OC)c(OC)cc1NC(=O)c1c(-c2ccccc2)noc1C	68*	-1	7	17	0	-3
CCOc1ccc(N2CC(C(=O)NCCc3c[nH]c4ccc(OC)cc34)CC2=O)cc1 (stereo unspecified)	10	-2	-4	-4	0	4
CCOC(=O)CSc1nc2c(c(=O)[nH]c(=O)n2C)n1CCc1ccccc1	-12	1	17	-7	0	27
O=C1CCC(=O)N1c1nc2n(n1)C(c1ccccc1)C=C(c1ccc(Br)cc1)N2 (stereo unspecified)	-8	9	6	-5	0	-13
O=C(NS(=O)(=O)Nc1ccccc1)C1=C(N2CCCC2)COC1=O	14	1	-1	-10	0	-4
Cc1cc(Br)ccc1NC(=O)CNC(=O)Cn1ncc(Cl)c(Cl)c1=O	87*	-1	-20	-1	0	4
O=C(CSc1nc2ccccc2c(=O)[nH]1)N1CCCCCC1	-5	-1	51*	-7	0	-9
O=C(N/N=C/c1ccccn1)c1cc(-c2ccncc2)nc2ccccc12	-15	16	77*	4	0	13
Cc1ccc2nc(N3C(=O)C(O)=C(C(=O)c4ccc(C)o4)C3c3cccc(O)c3)sc2c1 (stereo unspecified)	96*	11	-4	3	0	-2
O=S(=O)([N-]c1nc2ccccc2nc1-[n+]1ccccc1)c1ccccc1	10	1	4	-13	0	-11
NC(=O)CSc1nnc(-c2cccs2)n1Cc1ccco1	3	-1	1	-10	0	13
COc1ccccc1N1CCN(C2CCCN(C(=O)c3cc(C4CC4)on3)C2)CC1 (stereo unspecified)	51*	-3	-3	-2	0	14
CCOC(=O)CN1C(=O)S/C(=C/C=C/c2ccc(N(C)C)cc2)C1=O	-127	90*	-6	9	0	21
CCN(CC)C(=O)[C@H]1CC(CC(=O)NC(C)(C)C)C(=O)N2CCc3c([nH]c4ccccc34)[C@]12C (stereo partly specified)	9	-1	-3	-8	0	-2
COC(=O)CN1C(c2ccc(Cl)cc2)=Nc2ccc(Cl)cc2C1c1ccccc1 (stereo unspecified)	65*	-2	0	26	0	35
COc1ccccc1N1N=C(C(=O)c2ccccc2)C2C(=O)N(c3ccc(Br)cc3)C(=O)C21 (stereo unspecified)	-20	42	-3	41	0	-12
Cc1ccc2nsnc2c1S(=O)(=O)N(Cc1cc2cccc(C)c2[nH]c1=O)CC1CCCO1 (stereo unspecified)	-18	0	80*	-4	-1	3
O=C(CN1CCSCC1)N/N=C/c1cccc(Cl)c1	14	2	7	-7	0	-13
Cc1ccc(C(=O)N/N=C\c2ccc(-c3ccc(Cl)cc3)o2)cn1	-9	-3	60*	5	0	9
Cc1nc2cc(C(=O)O)ccc2n1-c1ccc(F)cc1F	5	-2	-6	-8	0	-11
CCOC(=O)c1sc(NC(=O)CN(CC(C)C)CC(C)C)c(C(=O)OCC)c1C	74*	-1	-11	20	3	8
SMILES	CRFBP-R2 block	CRFBP-R2 agonist	Cardio protect	FAS TE block	aDG glyco act	PfGluPho inh
C/C(=N\NC(=O)c1ccncc1)c1cc2ccccc2oc1=O	-9	0	16	-8	0	4
OCCCNc1nc(-c2ccccc2)c2cc(Br)ccc2n1	-25	9	-7	0	0	-17
Cc1nc2ccccc2c(=O)n1/N=C/c1ccc(O)cc1O	30	0	0	2	-1	-5
COc1ccc(NC(=O)c2cc3c(-c4ccc(OC)c(OC)c4)nn(C)c3s2)cc1OC	20	-1	62*	12	0	30
O=C(O)c1ccc2c(=O)n3c(nc2c1)/C(=C/c1cccc(Cl)c1Cl)CCCC3	22	1	4	0	1	-21
Cc1nnc(SCC(=O)N/N=C/c2cn(-c3ccccc3)nc2-c2ccccc2)n1-c1ccccc1	0	-1	54*	11	2	3
COc1ccc(NC(=O)CCCN2C(=O)C(c3ccccc3)Oc3cccnc32)c(OC)c1 (stereo unspecified)	14	-1	-4	5	0	-1
CCCc1ccc(C2=Nn3c(nnc3C(C)C)SC2)cc1	1	0	-7	-4	0	60*
CCOC(=O)C1=C(c2ccccc2)NC(=O)NC1c1cc(OC)c(O)c([N+](=O)[O-])c1 (stereo unspecified)	11	-2	0	-1	0	20
O=C(CSc1ncccn1)Nc1ccc2[nH]c(=O)[nH]c2c1	12	-2	5	-4	0	25
COC(=O)c1c(C)[nH]c(C(=O)COc2ccc3ccc(=O)oc3c2)c1C	4	-1	81*	2	0	-3
Oc1ccc(CNc2ccccc2F)c2cccnc12	8	0	45	5	0	-1
O=C(c1cccc(S(=O)(=O)N2CCOCC2)c1)N(Cc1ccc(F)cc1)Cc1ccco1	55*	-1	11	7	1	-3
COC(=O)CCCCCN1C(=O)NC(C2CC2)C(C(=O)OCc2ccccc2)=C1C (stereo unspecified)	-4	1	-20	-1	0	4
Cc1ccccc1C(=O)OCc1cnc(Cl)s1	-7	-5	-4	9	0	-24
CCc1cccc(C)c1NC(=O)CCN1C(=O)NC(C)(C)C1=O	9	3	4	-5	0	0
CCCn1c(=O)c(C(=O)NNC(=O)c2ccccc2Cl)c(O)c2ccccc21	4	66*	-6	1	0	-32
Cc1cc(NC(=O)c2c(C)noc2C)no1	11	-1	-1	-5	0	-7
Cc1nc2ccccc2c(=O)[nH]1	5	0	69*	-10	0	-6
O=C(CSc1nc2ccccc2c(=O)[nH]1)N1CCN(S(=O)(=O)c2ccccc2)CC1	-11	0	56*	-2	0	2

From PubChem
